Source: PubChem
The list is not random: actives were taken first. Their share in the collection is about 10%.
G9a inh – blocks human histone lysine methyltransferase G9a; 350,000 tested, 8.8% active; G9a H3K9 monomethylation, AlphaScreen, 2 h; Q96KQ7; Potency, µM (series often up to 102 µM), for the others: top-dose activity, negative = inhibition, hits mostly inhibitors; further: on the % scale 0 is the no-effect control and ±100 the full control effect; nearly all actives have a fitted effect of over 75% in size
Target sequence (Q96KQ7 913-1193 limits assumed): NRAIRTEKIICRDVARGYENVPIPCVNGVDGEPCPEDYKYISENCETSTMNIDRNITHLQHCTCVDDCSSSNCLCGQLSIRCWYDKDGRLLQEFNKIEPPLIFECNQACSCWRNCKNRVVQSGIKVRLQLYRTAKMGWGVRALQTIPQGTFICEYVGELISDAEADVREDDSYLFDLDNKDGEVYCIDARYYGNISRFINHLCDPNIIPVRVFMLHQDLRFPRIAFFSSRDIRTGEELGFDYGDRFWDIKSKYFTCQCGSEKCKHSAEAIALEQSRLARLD
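Compounds were preincubated with 20 nM G9a for 15 min, after which biotinylated H3K9 peptide (500 nM) and SAM (20 uM) started a 2 h room-temperature reaction. Monomethylated product was quantified by antibody-based AlphaScreen chemiluminescence.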
BAZ2B inh – BAZ2B (human) inhibition; Q9UIF8; AlphaScreen BAZ2B-H3K14Ac peptide displacement; Potency, µM (top dose mostly 114 µM), for the others: top-dose activity change, negative = inhibition, usual class: inhibitors; 360,000 tested, 4.4% active; further: on the % scale 0 is the no-effect control and ±100 the full control effect; nearly all actives have a fitted effect of over 60% in size
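Inhibition is scored as reduced AlphaScreen emission. The BAZ2B/b-H3(5-23)K14Ac complex (50 nM each) in PBS pH 7.4, 0.01% Tween-20 meets compound (up to 110 uM) for 30 min at RT before bead addition.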
GLS inh – inhibitors of human glutaminase (GLS); O94925; GLS enzymatic activity, qHTS titration; Potency, µM (doses to about 45.5 µM), inactives show top-dose activity change, negative = inhibition, hits mostly inhibitors; 410,000 tested, 0.21% active; AID 624170; further: on the % scale 0 is the no-effect control and ±100 the full control effect
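hKGA in 45 mM KH2PO4 (pH 8.2), 0.02% Tween-20 with compound, then 1mM L-Glutamine (stock as added) plus glutamate oxidase/HRP/Amplex red coupling mix. Fluorescence read initially and after 30 min at RT; signal change reflects glutamate formation.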
HP1b chromo inh – inhibitors of HP1-beta chromodomain binding to methylated histone tails. P83916. AlphaScreen HP1-beta / biotin-H3K9me3 peptide binding. Potency, µM (highest dose often 114 µM), for inactives: at the highest dose activity change, negative = inhibition, usual class: inhibitors. 390,000 tested, 0.56% active; further: nearly all actives have a fitted effect of over 70% in size
Target sequence (P83916 whole entry, looked up): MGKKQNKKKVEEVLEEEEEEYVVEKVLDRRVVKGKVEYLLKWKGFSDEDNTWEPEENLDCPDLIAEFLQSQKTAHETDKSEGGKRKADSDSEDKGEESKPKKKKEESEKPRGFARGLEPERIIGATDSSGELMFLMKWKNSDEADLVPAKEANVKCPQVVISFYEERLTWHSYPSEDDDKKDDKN
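Compound inhibition of the preformed complex between 50 nM HP1-beta and 50 nM biotinylated H3K9me3 peptide was read by AlphaScreen. Buffer was PBS pH 7.4 with 0.01% Tween-20. Incubations ran 30 min at room temperature, with 10 ug/mL donor/acceptor beads.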
JMJD2A Tudor inh – JMJD2A Tudor domain (human) inhibition; Potency, µM (highest dose often 114 µM), inactives show at the top dose activity change, negative = inhibition, most hits filed as inhibitors; AlphaScreen JMJD2A-Tudor / H3K4me3 peptide binding; O75164; 390,000 tested, 4.4% active; further: on the % scale 0 is the no-effect control and ±100 the full control effect; nearly all actives have a fitted effect of over 50% in size
An asterisk follows results filed as active; ? = inconclusive; . = no result shown; [ ] = another dose, or the depositor's remark. The call rests on the fitted dose curve; in most records, active means well fitted curve in the direction sought with a large enough effect; inconclusive means small, poorly fitted or top-dose-only effect, or another doubt; inactive means no such curve, though single readings can be large; an effect the other way counts as inactive or inconclusive. Potency means the concentration at half of the fitted maximal effect.

SMILES	G9a inh	BAZ2B inh	GLS inh	HP1b chromo inh	JMJD2A Tudor inh
O=C(O)CCCN1C(=O)/C(=C/c2cn(-c3ccccc3)nc2-c2cccs2)SC1=S	?	44.7µM*	?	?	14.1µM*
CCN(CC)CCN1C(=O)C(=O)/C(=C(/O)c2ccncc2)C1c1ccccc1 (configuration not stated)	50.1µM*	-9.0%	8.8%	12.1%	-18.1%
CCN1CCc2nc(NC(=O)c3ccccc3)sc2C1	?	-18.3%	-0.2%	24.6%	-16.0%
Fc1ccccc1/C=N/n1cc(-c2ccccc2)[nH]c1=S	?	-23.5%	-5.9%	11.8%	12.6µM*
CCOC(=O)N1CCN(C(=O)/C(=C/c2ccc(F)cc2)NC(=O)c2ccccc2)CC1	0.3%	-3.6%	-2.0%	25.2%	-2.8%
Cc1cc(C)cc(N2CCCn3c2nc2c3c(=O)[nH]c(=O)n2C)c1	5.9%	1.2%	13.5%	18.6%	-3.8%
Cc1nc2ccc(NS(=O)(=O)c3c(C)c(C)cc(C)c3C)cc2s1	14.1µM*	?	11.3%	49.8%	-9.2%[11.4 µM]
C/C(=N\NC(=O)C1CCCN(S(=O)(=O)c2ccccc2)C1)c1ccncc1 (configuration not stated)	14.3%[59 µM]	-5.4%	13.2%	47.6%	2.9%
COc1ccc(OCc2nnc3n2N=C(c2ccc(C)cc2)CS3)cc1	?	-8.7%	-0.2%	33.4%	-7.7%
COCCNc1cc(N2CCN(C3CCCCC3)CC2)c2noc3c2c1C(=O)c1ccccc1-3	?	?	?	?	50.1µM*
Cc1cc(C(=O)Nc2ccccc2N2CCOCC2)c(C)o1	56.2µM*	0.2%	8.9%	8.7%	-8.3%
Cc1cc(OCC(=O)Nc2ccc(S(=O)(=O)N3CCN(C)CC3)cc2)cc(C)c1Cl	?	50.1µM*	2.7%	-17.4%	50.1µM*
CCOc1ccc(C(=O)CN2CCN(S(=O)(=O)c3ccc(Br)cc3)CC2)cc1	31.6µM*	-35.6%	-4.4%	62.2%	-6.9%
CN1CCN(CCC(=O)Nc2ccc(Cl)cc2)CC1	11.2µM*	-17.2%	0.9%	8.8%	-25.0%
CCCN(CCC)C(=O)Cn1c(=O)n(-c2ccccc2)c(=O)c2c3c(sc21)CCCC3	-4.1%[59 µM]	-3.3%	-3.7%	30.0%	-4.4%
O=C(O)CN1C(=O)/C(=C\c2ccccc2OCc2ccccc2)SC1=S	.	.	-2.6%	.	.
Cc1cc(N(C)C)ccc1N=Nc1ccc2ncccc2c1	-46.7%[2.33 µM]	3.16µM*	27.3%	8.91µM*	6.31µM*
CC(=NNC(=S)N1CCN(c2ccccn2)CC1)c1ccccn1	.	.	6.2%	?	56.2µM*
O=C(NCCCN1CCOCC1)c1ccc2ccccc2c1	-14.0%	?	-8.4%	8.0%	-16.6%
Cc1ccc(N2CC(C(=O)Nc3nnc(SCCC4OCCO4)s3)CC2=O)cc1C (configuration not stated)	-10.2%[12.7 µM]	-8.6%	0.7%	26.4%	-14.4%
O=C(Nc1nnc(-c2ccc(Br)cc2)o1)c1ccco1	-22.6%	79.4µM*	0.1%	43.9%	?
CCOC(=O)c1ccc(NC(=O)C2CCN(S(=O)(=O)Cc3ccccc3)CC2)cc1	44.4%[59 µM]	41.1%	-3.4%	113.1%	41.7%
Nc1ccn(C2OC(CCl)C(O)C2O)c(=O)n1 (configuration not stated)	.	.	0.9%	.	.
CCc1nc(N)c(C#N)c(-c2ccc(OC)c(OC)c2)c1C	-4.8%[12.7 µM]	5.0%	11.1%	25.6%	-10.8%
CCC(=O)c1ccc(OCCN2CCOCC2)cc1	9.3%[12.7 µM]	-2.1%	1.7%	20.3%	2.7%
SMILES	G9a inh	BAZ2B inh	GLS inh	HP1b chromo inh	JMJD2A Tudor inh
O=C(CN1C(=O)COc2ccc(Cl)cc21)Nc1ccccn1	35.9%	-0.6%	2.0%	38.0%	-16.6%
O=C(NC(=S)Nc1ncccn1)c1ccc(F)cc1	8.91µM*	?	-3.2%	-19.0%	-21.7%
O=C(O)CN1C(=O)/C(=C\c2cc(Br)ccc2OCc2ccc(Cl)cc2)SC1=S	14.1µM*	50.1µM*	28.1%	11.1%	56.2µM*
CC(C)(C)c1ccc(C(=O)N2CC(=O)Nc3ccc(F)cc3C2c2ccc(F)cc2)cc1 (configuration not stated)	-47.6%[59 µM]	-27.0%	-15.6%	4.8%	-31.4%
CC1=C(C(=O)Nc2ccccc2C)C(c2ccc[nH]2)n2ncnc2N1 (configuration not stated)	-3.8%[59 µM]	50.1µM*	?	-2.4%[57 µM]	56.2µM*
COc1cc(/C=C2/SC(=S)N(CC(=O)O)C2=O)ccc1OC(=O)c1ccco1	44.7µM*	-37.4%	-7.8%	-24.6%	-24.1%
CCOC(=O)/C=C/c1cc(F)c(S(=O)(=O)N2CCN(S(=O)(=O)c3ccc4c(c3)OCCO4)CC2)cc1F	.	.	.	.	-4.1%
CC1CCCCC12NC(=S)N(c1ccccc1)N2 (configuration not stated)	.	-15.2%	7.6%	?	11.2µM*
CCOC(=O)/C(=N/Nc1ccc(C)cc1)S(=O)(=O)c1ccc(Cl)cc1	14.1µM*	-36.0%	-2.7%	29.1%	-23.9%
CCC(C)OC(=O)c1[nH]c2c(c1C)C(=O)CC(c1ccc(N(C)C)cc1)C2 (configuration not stated)	14.1µM*	?	-6.0%	-6.0%	?
CCOc1ccc2nc3sc(C(=O)N4CCN(C)CC4)c(N)c3cc2c1	?	-36.6%	-7.7%	37.0%	?
COc1ccc(CNC(=O)c2oc3c(c2C)-c2nn(Cc4ccc(Cl)cc4)cc2CC3)cc1	2.6%[59 µM]	-13.5%	-4.2%	30.8%	-5.9%
COc1ccc(S(=O)(=O)Nc2cc3c4c(c2)CCC(=O)N4CCC3)cc1C	?	-32.4%	4.9%	21.7%	-5.5%
S=C1NC2(CCCCC2)NN1c1ccccc1	14.1µM*	79.4µM*	5.2%	54.1%	-24.8%
CCN1C(=O)c2ccccc2S(=O)c2ccc(C(=O)N3CCN(c4cccc(Cl)c4)CC3)cc21 (configuration not stated)	-36.3%[59 µM]	?	1.1%	16.2%	-16.5%
CCOc1cc(/C=C2\SC(=N)N(c3nonc3N)C2=O)ccc1OCC(N)=O	44.7µM*	?	-10.1%	25.2%	?
COc1ccc(-n2c(=O)cnc3cnc(N(C)C)nc32)cc1	-2.2%[0.501 µM]	.	.	.	.
Cc1ccc2nc(SCC(=O)c3ccc4c(c3)NC(=O)CO4)[nH]c2c1	.	-2.6%	0.1%	19.7%	-3.6%
O=[N+]([O-])c1cc(S(=O)(=O)C(F)(F)F)ccc1NCC1CCCO1 (configuration not stated)	1.1%	-26.5%	-3.9%	-27.7%	?
CC1CCN(S(=O)(=O)c2ccc3[nH]ccc3c2)CC1	16.2%[59 µM]	2.0%	-11.3%	37.5%	-6.7%
Cc1nc(Nc2ccc(Cl)cc2)c2nnn(Cc3ccccc3)c2n1	-4.4%	2.0%	2.7%	-5.7%	17.8µM*
CCOC(=O)c1ccc(NC(=O)CC2C(=O)N(c3ccccc3)C(=O)N2C2CCCCC2)cc1 (configuration not stated)	-24.0%[59 µM]	-12.6%	-3.7%	32.2%	-17.5%
C#C[C@@]1(OC(C)=O)CC[C@H]2[C@@H]3CCC4=CC(=O)CC[C@@H]4[C@H]3CC[C@@]21C	.	.	0.3%	.	.
COc1ccccc1-c1noc(-c2ccc(N3CCOCC3)c([N+](=O)[O-])c2)n1	5.7%[59 µM]	-1.8%	0.1%	23.5%	-20.2%
Cc1ccc[n+](-c2[nH]c(=O)sc2/C=N/N=C(\[O-])CCn2c3ccccc3c3ccccc32)c1	0.2%	-22.8%	1.7%	-10.4%	-17.3%
CC(=O)Nc1cc(=O)c2cccnc2[nH]1	.	.	15.8µM*	1.8%	50.1µM*
N#Cc1nc(-c2ccc(COc3ccccc3)o2)oc1N1CCN(c2ccccc2)CC1	?	?	-3.3%	18.2%	-14.2%
CC(=O)Nc1ccc(S(=O)(=O)Nc2ccc(C(=O)NCC(=O)O)cc2)cc1	20µM*	-15.5%	-5.7%	27.5%	0.3%
